# Source: PubChem BioAssay AID1159580 (chemical genetic matrix, 2015)
# In all, about 5,500 compounds went through this assay and about 2,000 (36%) were called active. Inconclusive results (about 18%) are left out. The list shows a part of the results. Values without a mark were called inactive. Rule as the data show it: active = normalized growth mostly below about 0.91 (no sharp cut-off); inconclusive = no clear call, values can overlap the other calls; inactive = mostly above about 0.92.
# Assay: chemical genetic growth profiling, strain panel (AID 1159580);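 also: tested at 20 µM; growth read once vehicle control cultures reached saturation at 30 °C; 1 = growth at the plate median or of vehicle wells; lower values mean less growth of the strain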
# Settings: S. cerevisiae deletion strains, growth OD
structure (smiles),measurement,setting,value
CC(=O)O.CC(=O)O.[Cd],normalized growth,"locus YAL013W, strain DEP1, active compounds read low",0.225 (active)
same,normalized growth,"locus YAL021C, strain ccr4, active compounds read low",0.629 (active)
same,normalized growth,"locus YAL026C, strain drs2, active compounds read low",0.436 (active)
same,normalized growth,"locus YAL030W, strain snc1, active compounds read low",0.77 (active)
same,normalized growth,"locus YBL061C, strain skt5, active compounds read low",0.771 (active)
same,normalized growth,"locus YBR009C, strain hhf1, active compounds read low",0.606 (active)
same,normalized growth,"locus YBR021W, strain FUR4, active compounds read low",0.106 (active)
same,normalized growth,"locus YBR023C, strain chs3, active compounds read low",0.743 (active)
same,normalized growth,"locus YBR171W, strain sec66, active compounds read low",0.786 (active)
same,normalized growth,"locus YBR229C, strain ROT2, active compounds read low",0.747 (active)
same,normalized growth,"locus YBR231C, strain swc5, active compounds read low",0.666 (active)
same,normalized growth,"locus YBR279W, strain paf1, active compounds read low",0.635 (active)
same,normalized growth,"locus YCL011C, strain gbp2, active compounds read low",0.632 (active)
same,normalized growth,"locus YCL016C, strain dcc1, active compounds read low",0.754 (active)
same,normalized growth,"locus YCL029C, strain bik1, active compounds read low",0.313 (active)
same,normalized growth,"locus YCL061C, strain MRC1, active compounds read low",0.783 (active)
same,normalized growth,"locus YCL069W, strain vba3, active compounds read low",0.762 (active)
same,normalized growth,"locus YCR088W, strain abp1, active compounds read low",0.654 (active)
same,normalized growth,"locus YDL005C, strain med2, active compounds read low",0.513 (active)
same,normalized growth,"locus YDL035C, strain GPR1, active compounds read low",0.243 (active)
same,normalized growth,"locus YDL040C, strain nat1, active compounds read low",0.589 (active)
same,normalized growth,"locus YDL074C, strain BRE1, active compounds read low",0.25 (active)
same,normalized growth,"locus YDL101C, strain DUN1, active compounds read low",0.177 (active)
same,normalized growth,"locus YDL134C, strain PPH21, active compounds read low",0.467 (active)
same,normalized growth,"locus YDL185W, strain tfp1, active compounds read low",0.482 (active)
same,normalized growth,"locus YDL192W, strain arf1, active compounds read low",0.144 (active)
same,normalized growth,"locus YDR001C, strain nth1, active compounds read low",0.845 (active)
same,normalized growth,"locus YDR069C, strain doa4, active compounds read low",0.107 (active)
same,normalized growth,"locus YDR101C, strain arx1, active compounds read low",0.319 (active)
same,normalized growth,"locus YDR137W, strain rgp1, active compounds read low",0.375 (active)
same,normalized growth,"locus YDR150W, strain NUM1, active compounds read low",0.175 (active)
same,normalized growth,"locus YDR159W, strain sac3, active compounds read low",0.828 (active)
same,normalized growth,"locus YDR162C, strain NBP2, active compounds read low",0.111 (active)
same,normalized growth,"locus YDR195W, strain ref2",0.512 (active)
same,normalized growth,"locus YDR297W, strain sur2, active compounds read low",0.727 (active)
same,normalized growth,"locus YDR318W, strain mcm21, active compounds read low",0.264 (active)
same,normalized growth,"locus YDR334W, strain swr1, active compounds read low",0.532 (active)
same,normalized growth,"locus YDR335W, strain msn5, active compounds read low",0.782 (active)
same,normalized growth,"locus YDR388W, active compounds read low",0.0738 (active)
same,normalized growth,"locus YDR392W, strain spt3, active compounds read low",0.299 (active)
same,normalized growth,"locus YDR502C, strain sam2, active compounds read low",0.464 (active)
same,normalized growth,"locus YEL003W, strain gim4, active compounds read low",0.681 (active)
same,normalized growth,"locus YEL037C, strain rad23, active compounds read low",0.786 (active)
same,normalized growth,"locus YEL061C, strain CIN8 (second series), active compounds read low",0.866 (active)
same,normalized growth,"locus YEL061C, strain CIN8, active compounds read low",0.342 (active)
same,normalized growth,"locus YER015W, strain faa2, active compounds read low",0.632 (active)
same,normalized growth,"locus YER016W, strain bim1, active compounds read low",0.702 (active)
same,normalized growth,"locus YER110C, active compounds read low",0.499 (active)
same,normalized growth,"locus YER111C, strain swi4, active compounds read low",0.872 (active)
same,normalized growth,"locus YER155C, strain BEM2 (second series), active compounds read low",0.446 (active)
same,normalized growth,"locus YER155C, strain BEM2, active compounds read low",0.519 (active)
same,normalized growth,"locus YER167W, strain BCK2, active compounds read low",0.269 (active)
same,normalized growth,"locus YFR010W, strain ubp6, active compounds read low",0.356 (active)
same,normalized growth,"locus YGL078C, strain dbp3, active compounds read low",0.466 (active)
same,normalized growth,"locus YGL086W, strain mad1, active compounds read low",0.256 (active)
same,normalized growth,"locus YGL167C, strain pmr1, active compounds read low",0.493 (active)
same,normalized growth,"locus YGL173C, strain kem1, active compounds read low",0.68 (active)
same,normalized growth,"locus YGL227W, strain vid30, active compounds read low",0.901 (active)
same,normalized growth,"locus YGL240W, strain doc1, active compounds read low",0.711 (active)
same,normalized growth,"locus YGL248W, strain PDE1, active compounds read low",0.356 (active)
same,normalized growth,"locus YGL253W, strain hxk2, active compounds read low",0.825 (active)
same,normalized growth,"locus YGR078C, strain PAC10, active compounds read low",0.721 (active)
same,normalized growth,"locus YGR135W, strain pre9, active compounds read low",0.565 (active)
same,normalized growth,"locus YGR229C, strain SMI1, active compounds read low",0.11 (active)
same,normalized growth,"locus YGR252W, strain gcn5, active compounds read low",0.253 (active)
same,normalized growth,"locus YHR013C, strain ard1, active compounds read low",0.303 (active)
same,normalized growth,"locus YHR027C, strain rpn1, active compounds read low",0.58 (active)
same,normalized growth,"locus YHR030C, strain SLT2, active compounds read low",0.508 (active)
same,normalized growth,"locus YHR079C, strain IRE1 (second series), active compounds read low",0.196 (active)
same,normalized growth,"locus YHR094C, strain hxt1, active compounds read low",0.529 (active)
same,normalized growth,"locus YHR129C, strain ARP1, active compounds read low",0.563 (active)
same,normalized growth,"locus YHR142W, strain chs7, active compounds read low",0.761 (active)
same,normalized growth,"locus YHR200W, strain rpn10, active compounds read low",0.513 (active)
same,normalized growth,"locus YIL066C, strain RNR3, active compounds read low",0.27 (active)
same,normalized growth,"locus YIL073C, strain SPO22, active compounds read low",0.134 (active)
same,normalized growth,"locus YIL125W, strain kgd1, active compounds read low",0.356 (active)
same,normalized growth,"locus YIR030C, strain dcg1, active compounds read low",0.383 (active)
same,normalized growth,"locus YJL092W, strain hpr5, active compounds read low",0.744 (active)
same,normalized growth,"locus YJL095W, strain BCK1 (second series), active compounds read low",0.669 (active)
same,normalized growth,"locus YJL095W, strain BCK1, active compounds read low",0.266 (active)
same,normalized growth,"locus YJL115W, strain asf1, active compounds read low",0.858 (active)
same,normalized growth,"locus YJL129C, strain trk1, active compounds read low",1.1
same,normalized growth,"locus YJL134W, strain LCB3, active compounds read low",0.643 (active)
same,normalized growth,"locus YJL154C, strain vps35, active compounds read low",0.485 (active)
same,normalized growth,"locus YJL164C, strain tpk1, active compounds read low",0.684 (active)
same,normalized growth,"locus YJL166W, strain qcr8, active compounds read low",0.59 (active)
same,normalized growth,"locus YJL168C, strain set2, active compounds read low",0.4 (active)
same,normalized growth,"locus YJL187C, strain SWE1 (second series), active compounds read low",0.326 (active)
same,normalized growth,"locus YJL187C, strain SWE1, active compounds read low",0.771 (active)
